# Experimental data: PubChem BioAssay (NCI)
# About 83,000 compounds went through this panel and 20% of them were active in at least one assay; those are over-represented in the sample as a whole.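 Single-dose data. Exposure time 48 hours. Values below 10 considered active.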 Values without a mark were called inactive. Active and inactive are the calls of the source.
# Columns and labels:
# Assay in all cases: NCI-60 one-dose screen, 48 h (100 = growth as untreated, 0 = no growth, -100 = all killed)
# Conditions in all cases: 10 µM unless noted
# NCI-H23 lung = test system: NCI-H23 lung
# NCI-H226 lung = test system: NCI-H226 lung
# NCI-H322M lung = test system: NCI-H322M lung
# HOP-62 NSCLC = test system: HOP-62 NSCLC
# NCI-H460 lung = test system: NCI-H460 lung
# HOP-92 NSCLC = test system: HOP-92 NSCLC
# A549/ATCC NSCLC = test system: A549/ATCC NSCLC
# 786-0 renal = test system: 786-0 renal
# COLO 205 colon = test system: COLO 205 colon
# NCI-H522 lung = test system: NCI-H522 lung
SMILES,growth (NCI-H23 lung),growth (NCI-H226 lung),growth (NCI-H322M lung),growth (HOP-62 NSCLC),growth (NCI-H460 lung),growth (HOP-92 NSCLC),growth (A549/ATCC NSCLC),growth (786-0 renal),growth (COLO 205 colon),growth (NCI-H522 lung)
O=C(Cc1ccc(/C=C/C(=O)c2ncc[nH]2)cc1)Nc1cc(F)c(F)c(F)c1,32.2%,95.2%,72.8%,90.6%,28.2%,116%,70.6%,8.88% (active),64.9%,–
Nc1nc2ccccc2c2c(=O)c3cc(Cl)ccc3sc12,87.5%,92.7%,91.8%,89.7%,86.2%,81.3%,93.9%,98.5%,114%,93.4%
c1ccc(Nc2nc3c(s2)CCc2c[nH]cc2-3)nc1,91.1%,74.7%,90.5%,92.7%,100%,88.9%,91.6%,105%,98.4%,-49.9% (active)
OC1CSSC1Cn1cnc2c(Nc3ccc(OCc4cccc(F)c4)c(Cl)c3)ncnc21 (stereo not drawn),-69.4% (active),4.07% (active),-27.8% (active),-27.2% (active),-6.17% (active),139%,3.03% (active),69.5%,-58.3% (active),-31.6% (active)
O=S(=O)(NCCNc1nccc(-c2c(-c3ccc(F)c(O)c3)nc3sccn23)n1)c1ccc(Cl)cc1,42.1%,24.2%,55.8%,60.2%,27%,45%,25.7%,38.3%,17.6%,–
O=C(Nc1cc(Cl)cc(Cl)c1)Oc1c(Cl)c(Cl)c(Cl)c(Cl)c1Cl,57%,72.5%,99.2%,94.4%,72.6%,-18.7% (active),71.2%,81.1%,80.7%,–
CC(C)CCC[C@@H](C)[C@H]1CC[C@H]2[C@@H]3CC=C4c5sc(Nc6cc(C(F)(F)F)cc(C(F)(F)F)c6)nc5CC[C@]4(C)[C@H]3CC[C@]12C,93.4%,104%,99.1%,81.9%,105%,79%,92.1%,110%,99.8%,101%
CCCc1cc(=O)oc2c(C(=O)CC(C)C)c(O)c(CC=C(C)C)c(O)c12,-29.1% (active),23.5%,22.3%,51.1%,15.8%,-25.5% (active),23.8%,29.2%,50.3%,–
COc1ccc(C/C(C)=C(\c2ccc(Cl)cc2)c2ccc(OCCN3CCCC3)cc2)cc1,85%,98.1%,91.6%,94.6%,81.9%,70.5%,79%,83.7%,47.8%,90%
Cc1nn(-c2ccc([N+](=O)[O-])cc2)c2ncnc(N/N=C/c3ccccc3O)c12,15.3%,35%,13.4%,-2.87% (active),0.666% (active),36.6%,13%,3.2% (active),1.21% (active),0.557% (active)
Nc1ncnc2c1N=C(c1ccc(Cl)cc1)CC(c1cccc(Nc3ccnc4cc(Cl)ccc34)c1)N2 (stereo not drawn),66.8%,87.5%,84.1%,70.4%,75.6%,44.7%,84.5%,67.5%,66.2%,93.8%
COC(=O)/C=C1/SC(=NCc2ccccc2)N(CCc2c[nH]c3ccccc23)C1=O,87.2%,109%,98.9%,102%,91.8%,74.6%,93.1%,89.4%,98.7%,77.1%
COc1ccc(-c2cc(-c3cn(-c4cccc(Cl)c4)nc3-c3ccc(OC)cc3)on2)cc1,95.3%,89.9%,86.9%,107%,98.6%,104%,83%,100%,116%,–
Cc1cc(Cl)nc(N2CCN(CCNc3ccnc4cc(Cl)ccc34)CC2)n1,27.2%,59.8%,75.2%,68.2%,48.3%,27.9%,58.2%,49.1%,-50.1% (active),–
CCn1cc(C(=O)N/N=C/c2cccc(F)c2)c(=O)c2cc(F)c(N3CCNC(C)C3)c(F)c21 (stereo not drawn),76.2%,97.1%,83.4%,86.5%,-79% (active),51.2%,-66.6% (active),-39.7% (active),17.5%,–
O=S(O)c1cc(Cl)cc(Cl)c1OCc1ccccc1,101%,94.5%,95.9%,101%,101%,87.6%,90.2%,102%,105%,–
COc1cc(-c2cc(-c3ccc(Nc4nc(Nc5ccc(Cl)cc5)nc(Nc5ccc(Cl)cc5)n4)cc3)no2)cc(OC)c1OC,88.3%,78%,80.8%,70.3%,76.2%,37.9%,66.7%,72.7%,51.5%,–
CCOc1ncc([N+](=O)[O-])c(OCC)n1,106%,107%,123%,104%,113%,82.2%,98.9%,108%,112%,–
CNCC[C@H](Oc1cccc2ccccc12)c1cccs1,80.6%,96.7%,98.2%,128%,104%,52.5%,96.4%,82.9%,102%,–
CN(C)c1ccc([C@@H](C(=O)Nc2cccc([N+](=O)[O-])c2)N(C(=O)c2cc3ccccc3[nH]2)c2cccc([N+](=O)[O-])c2)cc1,97.5%,97.5%,95%,88.7%,98.2%,70.9%,92.9%,95.5%,102%,–
COc1ccc(C2[C@@H](c3ccccc3)C(=O)N2c2cc(OC)c(OC)c(OC)c2)cc1F (stereo partly drawn),25.3%,66.6%,38.2%,19.1%,5.92% (active),28.1%,8.88% (active),13.9%,-48.2% (active),–
O=C(CCCCCCCC(=O)N1CCCCC1)N1CCCCC1,94.6%,109%,115%,110%,98.7%,98.8%,102%,105%,113%,–
COc1ccc2cc(C(=O)N3CCC([C@@H](C)C(=O)NCc4ccc5c(c4)OCO5)CC3)[nH]c2c1,26.3% [50 µM],-5.97% [50 µM] (active),86.7% [50 µM],-1.78% [50 µM] (active),41.9% [50 µM],-17.6% [50 µM] (active),53.7% [50 µM],-10.5% [50 µM] (active),88.5% [50 µM],–
O=C(/C=C/c1ccco1)Nc1ncc(Cc2cc(Cl)ccc2Cl)s1,33.4%,39.4%,43.7%,17.8%,3.88% (active),72.4%,19.8%,31.4%,-14.2% (active),-4.32% (active)
Clc1ccc(Nc2ncc(Cc3cccc(Cl)c3Cl)s2)cc1,88.7%,102%,110%,108%,97.6%,89%,86.7%,95.2%,104%,–
Fc1cccc(-c2nc(-c3c[nH]c4ncccc34)cs2)c1,64.2% [100 µM],53.1% [100 µM],59.1% [100 µM],48.9% [100 µM],40.5% [100 µM],38.3% [100 µM],33.9% [100 µM],62.3% [100 µM],76.9% [100 µM],81.5% [100 µM]
CCn1cc(C(=O)N/N=C/c2ccccc2)c(=O)c2cc(F)c(N3CCNC(C)C3)c(F)c21 (stereo not drawn),68.5%,87.4%,52.4%,68.6%,-73% (active),55.8%,-83.9% (active),-67.4% (active),-74.4% (active),–
CCCC(=O)NC(c1ccc2c(c1)OCO2)c1cc(Cl)c2cccnc2c1O (stereo not drawn),48.3%,50.4%,42.1%,23.1%,22.7%,39.4%,30.7%,32.4%,11.5%,13.8%
